Screening results: PubChem BioAssay, National Center for Advancing Translational Sciences (NCATS)
Pf Dd2 growth = inhibitors of Plasmodium falciparum Dd2 growth | P. falciparum Dd2 growth, SYBR Green, 72 h | Potency, µM (highest dose often 28.9 µM), without a hit: at the highest dose activity, negative = inhibition, actives largely listed as inhibitors | hit rate 4.3% among 120,000 | AID 1347417; active = well fitted inhibition curve with a large enough effect;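 note: plate controls were DMSO vehicle for no effect and reference drug for full effect; nearly all actives have a fitted effect of over 65% in size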
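Readout: SYBR Green fluorescence, 485 nm excitation, 535 nm emission, after ~16 h lysis at 37C. Before that, Dd2-infected red cells (2.5% hematocrit) grew 72 h with compound, 29 uM top final concentration.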
The depositor's hits bear a star; [ ] = dose if it differs, or a comment. This is one part of a sample in which hits are shown more often than they occur. Potency is the fitted concentration of half-maximal effect.

What do the screens show for `COc1cc2c(cc1Oc1ccccc1)NC(=O)C21CCN(C(=O)Cc2ccccc2)CC1`?
Pf Dd2 growth: -10.5%

Results for COc1ccc(C[C@H](NC(=O)C2=C[C@@H](NC(=O)Nc3ccc(OC(F)(F)F)cc3)[C@@H](O)[C@H](O)C2)C(N)=O)cc1 ?
Pf Dd2 growth: 13.7%

Results for CCOC(=O)c1cnc2ccc(C)cc2c1NCCc1ccc(OC)c(OC)c1 ?
Pf Dd2 growth: 8.91µM*

How did CN1CCN(C2(CNC(=O)c3ccc(C(C)(C)C)cc3)CCCCC2)CC1 do in these assays?
Pf Dd2 growth: inactive

How did Cc1nc(-c2cn(C3CCCN(C(=O)c4ccccc4F)C3)nn2)no1 (stereo not drawn) do in these assays?
Pf Dd2 growth: -19.1%

What do the screens show for `CC(C)C(=O)N1Cc2ccccc2CC2(CCCN(CC3CCOCC3)C2)C1` (stereo not drawn)?
Pf Dd2 growth: 7.08µM*

Results for CCN1CCN(CCCNC(=O)c2cc3c(=O)n(C)c4ccccc4c3s2)CC1 ?
Pf Dd2 growth: 3.16µM*

How did CC1=NOC2(CCN(Cc3ccc(F)cc3)CC2)C1 do in these assays?
Pf Dd2 growth: inactive

Results for Cc1n[nH]c(C)c1CCC(=O)N1CCC(C2CCN(S(C)(=O)=O)CC2)C1 (stereo not drawn) ?
Pf Dd2 growth: 3.2%

Results for COc1cccc(N2C(=O)NC(=NC3CCCCC3)C23CCN(Cc2ccccc2)CC3)c1 ?
Pf Dd2 growth: -19.4%

How did O=C(c1cc(F)ccc1Br)N1CCC(n2c(=O)[nH]c3ccccc32)CC1 do in these assays?
Pf Dd2 growth: -9.4%

What do the screens show for `COc1cccc(CN2CCOC3CCN(Cc4ccc(C#N)cc4)CC3C2=O)c1` (stereo not drawn)?
Pf Dd2 growth: inactive

What do the screens show for `CCc1nccc(CN2CCC(c3nn(C)c(=O)n3CC)CC2)n1`?
Pf Dd2 growth: 7.9%

How did COc1cc2c(cc1OCc1ccccc1)NC(=O)C21CCN(Cc2ccncc2)CC1 do in these assays?
Pf Dd2 growth: 12.6µM*

Results for COc1ccc(CCNC(=O)Cc2c(C)c3cc4c(C)coc4c(C)c3oc2=O)cc1 ?
Pf Dd2 growth: -20.2%

What do the screens show for `CCC(C(=O)NC1CCN(c2cnn(CC)c(=O)c2)CC1)c1ccccc1` (stereo not drawn)?
Pf Dd2 growth: 0.9%

Results for CC(C)(C)C(=O)N1CC[C@@H](CC(=O)O)[C@@H](CCN2CCN(c3ccccc3)CC2)C1 ?
Pf Dd2 growth: 16.6%[44.1 µM]

Results for Cc1nc(C2CCCC2)cc([C@H]2CN3CC[C@H]2C[C@@H]3CNC(=O)CCCC(=O)O)n1 ?
Pf Dd2 growth: inactive

What do the screens show for `CN(C)CC(=O)N1Cc2ccccc2CC2(CCN(CC3CCOCC3)C2)C1` (stereo not drawn)?
Pf Dd2 growth: -20.8%

What do the screens show for `CCCN1CC(Oc2ccc(-c3noc(-c4cccnc4)n3)cc2)C1`?
Pf Dd2 growth: -11.1%

What do the screens show for `Cc1ccc(C(=O)NC[C@H]2C[C@@H]3CCN2C[C@@H]3c2cc(-c3ccc(F)cc3)nn2C)cc1`?
Pf Dd2 growth: inactive

What do the screens show for `COc1cc2c(cc1OCc1ccccc1)NC(=O)C21CCN(C(C)=O)CC1`?
Pf Dd2 growth: inactive

What do the screens show for `COc1ccc(C(=O)NCc2ccnc3[nH]ccc23)cc1`?
Pf Dd2 growth: -8.4%[44.1 µM]

How did O=C(NCCCN1CCOCC1)C1CCc2ncc(-c3ccsc3)n2C1 (stereo not drawn) do in these assays?
Pf Dd2 growth: 20.9%

Results for CN(CC1CCOC1)S(=O)(=O)c1ccccc1 (stereo not drawn) ?
Pf Dd2 growth: 66.5%[5.79 µM]

How did Cc1ccc(S(=O)(=O)NC[C@H]2OC[C@@H](NCc3ccc(S(C)(=O)=O)cc3)[C@@H]2O)cc1 do in these assays?
Pf Dd2 growth: 4.0%

What do the screens show for `COc1ccc(-c2cnc3n[nH]c(-c4ccccc4)c3n2)cc1`?
Pf Dd2 growth: 7.8%[44.1 µM]

How did COc1ccc(-c2ccc(CN)cc2)cc1 do in these assays?
Pf Dd2 growth: -12.4%[44.1 µM]

How did COc1ncccc1C(=O)N1CCc2onc(-c3cccc4ccccc34)c2C1 do in these assays?
Pf Dd2 growth: -19.9%

Results for COc1ccc(CCNc2nc(SCc3ccccc3Cl)nc3ccccc23)cc1OC ?
Pf Dd2 growth: 3.55µM*

Results for Cc1ccc(NC(=O)CN2C(=O)CCSc3ccc(S(=O)(=O)N4CCCC4)cc32)cc1 ?
Pf Dd2 growth: inactive

How did O=C(O)CCCC(=O)N1Cc2ccccc2CC2(CCCN(CC3CCCC3)C2)C1 (stereo not drawn) do in these assays?
Pf Dd2 growth: 10.0%

Results for O=C(CC1CCCN(c2cnn(CC3CC3)c(=O)c2)C1)NCCN1CCCC1 (stereo not drawn) ?
Pf Dd2 growth: -10.1%

How did COc1cccc(N2C(=O)NC(=NC3CCCCC3)C23CCN([S+](=O)([O-])c2cccs2)C3)c1 (stereo not drawn) do in these assays?
Pf Dd2 growth: -9.7%

Results for COc1ccc(-c2noc([C@@H]3CCCN3C(=O)c3cc(Cl)ccc3OC)n2)cc1 ?
Pf Dd2 growth: -9.4%

Results for c1cc(-c2nc(-c3ccc(OC4CNC4)cc3)no2)ccn1 ?
Pf Dd2 growth: 3.98µM*

Results for O=C(Cn1nc2c(cc1=O)CCCC2)N1CCN(c2ccc(Cl)cc2)CC1 ?
Pf Dd2 growth: 2.4%

Results for O=C(Cn1c(=O)oc2ccccc21)NCc1ccc(Cl)cc1 ?
Pf Dd2 growth: 6.4%

Results for O=C(Nc1ccc(Cl)cc1Cl)c1cnn2c1CN(C(=O)c1ccccc1)CC2 ?
Pf Dd2 growth: -14.2%

How did Nc1ncc(-c2ccc(-c3cc(NC4CCCC4)nc4[nH]ccc34)cc2)[nH]1 do in these assays?
Pf Dd2 growth: 8.91µM*

Results for CC(C)=CCN1Cc2ccccc2NC(=O)C12CCNC2 (stereo not drawn) ?
Pf Dd2 growth: -13.7%[44.1 µM]

What do the screens show for `O=C(O)c1ccc(-c2nnc3ccc(NC(=O)C4CCC4)cn23)cc1`?
Pf Dd2 growth: -11.1%

Results for Cc1ccc(/C=C/c2onc(C)c2S(=O)(=O)N2CCC(C(=O)Nc3ccc(OC(F)(F)F)cc3)CC2)cc1 ?
Pf Dd2 growth: 62.5%

How did O=C(N1CCCCC1)N1CCCC(c2nnc3n2CCNC3)C1 (stereo not drawn) do in these assays?
Pf Dd2 growth: -2.6%

Results for O=C(CN1C(=O)NC2(CCOCC2)C1=O)NCc1ccc(Cl)cc1 ?
Pf Dd2 growth: 51.4%

Results for O=C(c1ccc(Cl)cc1)N1CCC2(CC1)C(=O)NCN2c1ccccc1 ?
Pf Dd2 growth: -23.1%

How did O=[S+]1([O-])NCC2(CCN(CC3CCCC3)C2)Oc2ncccc21 (stereo not drawn) do in these assays?
Pf Dd2 growth: 12.6µM*

What do the screens show for `CN(C)c1ccc(CN2CCc3nc(N4CCN(c5ccccn5)CC4)ncc3C2)cc1`?
Pf Dd2 growth: 12.6µM*

What do the screens show for `O=C(NCCc1ccccc1)c1ccc(CSc2nc3ccncc3n2Cc2ccccc2)cc1`?
Pf Dd2 growth: 8.91µM*

Results for O=C(NC1CC1)c1nc(-c2cccc(C(F)(F)F)c2)c2ccccn12 ?
Pf Dd2 growth: -19.3%

What do the screens show for `Cc1ccc(SCCN(C)c2cc(C3CC(O)C3)nc(N)n2)cc1` (stereo not drawn)?
Pf Dd2 growth: 5.62µM*

What do the screens show for `O=C(NC1CCOCC1)C1=NO[C@@H]2CN(c3ccc(F)c(Cl)c3)C[C@H]12`?
Pf Dd2 growth: 17.7%[44.1 µM]

Results for Cc1cnc(C2CC2)n1C1CCN(C(=O)NC(C)C)CC1 ?
Pf Dd2 growth: -13.6%

What do the screens show for `O=C(Cc1ccccc1)N1[C@H]2CC[C@@H]1c1cnc(-c3ccccc3)nc1C2`?
Pf Dd2 growth: inactive

Results for O=C(c1cn2c(n1)CNCC2)N1C[C@H](c2ccccc2)[C@@H]2[C@H]1C1CCN2CC1 ?
Pf Dd2 growth: 0.4%
